KDM5B inh = Primary screen for KDM5B Histone Demethylases FDH-coupled qHTS; Lysine-specific demethylase 5B (Homo sapiens), Q9UGL1; KDM5B demethylase, FDH-coupled NADH fluorescence (FDH is formaldehyde dehydrogenase); Potency, µM (titrated, usually from 57.7 µM), hits mostly inhibitors; 220,000 compounds, 2.6% hits; note: potency is the fitted concentration of half-maximal effect; 0% is about no effect; nearly all actives have a fitted effect of over 70% in size
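qHTS format, multiple compound concentrations. Buffer 50 mM HEPES pH 7.5/0.01% Tween-20; 200 nM KDM5BΔAP final; 10 min compound preincubation; substrate-mix levels 12.5 µM peptide, 25 µM α-KG, 0.25 mM NAD⁺; 30 min RT; ΔRFU.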
HEK293 viab = GF-AFC viability counterscreen for inhibitors of alpha-synuclein gene (SNCA) expression. HEK-293-SNCA-luc viability, GF-AFC fluorescence, 24 h. Potency, µM (doses to about 57.1 µM), for the others: at the top dose activity change, negative = cytotoxicity, usual class: cytotoxic. 150,000 compounds, 0.12% hits. AID 1671193, 2021;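 note: potency is the fitted concentration of half-maximal effect; 0% = DMSO-treated cells and -100% = medium-only wells without cells; nearly all actives have a fitted effect of over 30% in size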
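HEK-293-SNCA-luc cells (1500/well) plated 24 h, then exposed 24 h to a dilution series; GF-AFC added 30 min at 37C, fluorescence 405/540 nm; normalised to medium-only and DMSO wells, Hill fit.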
SNCA expr inh = Primary qHTS assay for inhibitors of alpha-synuclein gene (SNCA) expression; HEK-293 SNCA-luciferase knock-in, luminescence, 24 h; Potency, µM (top dose mostly 57.2 µM), for the others: at the top dose activity change, negative = inhibition, actives largely listed as inhibitors; 140,000 compounds, 0.17% hits;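 note: potency is the fitted concentration of half-maximal effect; plate controls were DMSO cells for no effect and cell-free wells for full effect; nearly all actives have a fitted effect of over 45% in size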
IP6K1 inhibitor = Primary qHTS assay for small molecule inhibitors of Inositol hexaphosphate kinase 1 (IP6K1) | IP6K1 kinase, ADP-Glo luminescence, 2 h; stronger effect = lower value | 140,000 compounds, 0.81% hits | activity change, % (series mostly up to about 58 µM) | Inositol hexakisphosphate kinase 1 (Homo sapiens), Q92551 | AID 1645851, 2021; in the data active = activity change below about -25%; note: % is set by controls: 0 for no effect and ±100 for the full control effect
Target sequence (Q92551 whole entry, looked up): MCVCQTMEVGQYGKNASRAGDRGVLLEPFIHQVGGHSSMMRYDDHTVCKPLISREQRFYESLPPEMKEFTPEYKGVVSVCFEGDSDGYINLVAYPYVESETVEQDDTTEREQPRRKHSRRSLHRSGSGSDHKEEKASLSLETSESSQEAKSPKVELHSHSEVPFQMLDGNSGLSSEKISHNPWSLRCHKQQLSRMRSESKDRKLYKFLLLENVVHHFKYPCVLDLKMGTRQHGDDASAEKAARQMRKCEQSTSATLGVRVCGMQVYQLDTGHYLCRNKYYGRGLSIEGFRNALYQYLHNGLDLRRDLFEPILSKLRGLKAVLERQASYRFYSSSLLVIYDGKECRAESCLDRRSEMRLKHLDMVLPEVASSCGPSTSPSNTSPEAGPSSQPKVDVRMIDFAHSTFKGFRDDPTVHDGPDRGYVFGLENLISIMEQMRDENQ
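ADP-Glo luminescence measures ADP made by human IP6K1 during a 2 h RT reaction with ATP/IP6 (mix at 1.3 mM/130 uM); top library doses 57.5 and 19.1 uM final.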
* = called active by the depositor; [ ] = another dose, or the depositor's remark. Sampled rows, rich in hits. Any-hit rate of the full collection: about 2.9%. Unless noted, calls come from the whole dose curve; as a rule, active = well fitted curve in the direction sought with a large enough effect; inconclusive = small, poorly fitted or top-dose-only effect, or another doubt; inactive = no such curve, though single readings can be large; an effect the other way counts as inactive or inconclusive.

`Cc1ccc(NC(=O)O[C@@H]2CO[C@H]3[C@@H]2OC[C@@H]3Nc2nccc(-c3ccccc3)n2)cc1` gave KDM5B inh 28µM*, HEK293 viab -3%[87.6 µM], SNCA expr inh 152%[87.6 µM] and IP6K1 inhibitor 4.
Screening Cc1cccc(CN2CCCC(O)(CNCc3ncccc3C)C2=O)c1 (centres undefined) returned KDM5B inh 28µM*, HEK293 viab -18%, SNCA expr inh -18% and IP6K1 inhibitor 0.
C[C@@H]1C(=O)O[C@H]2[C@H]1CC[C@@]1(C)Cc3sc(NC(=O)c4ccc(F)c(Cl)c4)nc3[C@@H](C)[C@H]21 was read as KDM5B inh 28µM*, HEK293 viab -10%, SNCA expr inh 29% and IP6K1 inhibitor -7.
`COCC(=O)N1CC[C@@H](CC(=O)O)[C@@H](CC2=NCCc3cc(OC)ccc32)C1` gave KDM5B inh inconclusive, HEK293 viab 2%[87.6 µM], SNCA expr inh 12%[87.6 µM] and IP6K1 inhibitor 8.
`CCN(CC)C(=O)c1sc2c(c1C)c(=O)n(Cc1ccccc1)c(=O)n2CC(=O)Nc1ccc(OC)cc1` gave KDM5B inh inactive, HEK293 viab -6%, SNCA expr inh -6% and IP6K1 inhibitor 28.
Screening Cc1ccc(-c2ccc3nnc(CNC(=O)c4ccc(Cl)cc4)n3n2)cc1 returned KDM5B inh inconclusive, HEK293 viab -7%, SNCA expr inh 21% and IP6K1 inhibitor -6.
For O=C(NCc1ccco1)c1ccc2c(c1)N(Cc1ccccc1F)C(=O)c1ccccc1S2=O (centres undefined) the results were KDM5B inh inactive, HEK293 viab -13%, SNCA expr inh 12% and IP6K1 inhibitor 6.
`COc1cc(F)ccc1-c1ccnc2nc(C3CCC3)nn12` gave KDM5B inh 28µM*, HEK293 viab 11%, SNCA expr inh -20% and IP6K1 inhibitor -10.
For COc1cccc(CNCC(O)COc2ccc(C(C)=O)cc2OC)c1 (centres undefined) the results were KDM5B inh inactive.
CC(C)(C)c1cnc(CSc2cnc(NC(=O)C3CCNCC3)s2)o1 was read as HEK293 viab inconclusive and SNCA expr inh 1.5µM*.
COc1ncccc1-c1cnc2[nH]cc(CC(=O)Nc3ccn(C)n3)c2c1 was read as KDM5B inh 32µM*, HEK293 viab -4%[87.6 µM], SNCA expr inh 14%[87.6 µM] and IP6K1 inhibitor -13.
For CCN(CC)c1cc(CCC(=O)NCc2ccccc2OC)ccn1 the results were KDM5B inh 25µM*, HEK293 viab -3%, SNCA expr inh -28% and IP6K1 inhibitor -1.
`O=C(CNC(=O)c1cccc(-c2ccc(C(F)(F)F)cc2)c1)NCC(F)(F)F` gave HEK293 viab 0%[12.5 µM], SNCA expr inh -5% and IP6K1 inhibitor -2.
`COc1ccc(-c2ccc3nnc(CNC(=O)c4ccc(C)cc4C)n3n2)cc1` gave KDM5B inh 28µM*, HEK293 viab -2%, SNCA expr inh 5% and IP6K1 inhibitor 7.
`CN(C)Cc1ccc(-c2cc3c(ccn3Cc3ccncc3)c(N3CCOCC3)n2)cc1` gave KDM5B inh 40µM*, HEK293 viab -22%[87.6 µM], SNCA expr inh -9%[87.6 µM] and IP6K1 inhibitor -12.
For CCn1c2ccccc2c2cc(CN3CCN(Cc4ccc(Cl)cc4)CC3)ccc21 the results were KDM5B inh inconclusive, HEK293 viab 5%, SNCA expr inh inconclusive and IP6K1 inhibitor -20.
For Fc1ccc(-c2nnc3ccc(NCCc4ccccn4)nn23)nc1 the results were KDM5B inh 40µM*, HEK293 viab 10%[87.6 µM], SNCA expr inh -15%[87.6 µM] and IP6K1 inhibitor -20.
`CCCCNC(=O)CSc1nc2ccccc2nc1Cc1ccc(C)cc1` gave KDM5B inh inactive, HEK293 viab -2%, SNCA expr inh 0% and IP6K1 inhibitor -6.
For Clc1ccccc1Nc1cnc2ccc(N3CCOCC3)nn12 the results were KDM5B inh 32µM*, HEK293 viab -1%[87.6 µM], SNCA expr inh -26%[87.6 µM] and IP6K1 inhibitor 3.
For Cc1cc(C)n(CCC(=O)N2CCCC(c3nnnn3C)C2)n1 (centres undefined) the results were KDM5B inh 25µM*, HEK293 viab 5%, SNCA expr inh 4% and IP6K1 inhibitor -12.

Assay outcomes deposited in PubChem by National Center for Advancing Translational Sciences (NCATS).
